According to PubChem BioAssay (Tox21):
Results filed as inconclusive are left out. The source made the active and inactive calls. Unless noted, calls follow the shape of the full dose curve. Where a SMILES comes first, the peptide text is derived from it. [ ]: non-standard residue; d: D form. pGlu = O=C1CC[C@@H](C(=O)O)N1

Assays:
[1] = qHTS assay to identify small molecule antagonists of the vitamin D receptor (VDR) signaling pathway - cell viability counter screen (AID 743225; active = well fitted curve in the direction sought with a large enough effect in the repeat runs; an effect the other way counts as inactive or inconclusive; also: % is scaled to controls: 0 for no effect and ±100 for the full control effect; nearly all actives have a fitted effect of over 50% in size)
Method in brief: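 Cytotoxicity toward the VDR-bla HEK 293T line was scored by ATP-based CellTiter-Glo luminescence, read in the wells already used for the beta-lactamase readout after 16 h compound treatment under 3 nM 1-alpha,25-dihydroxyvitamin D3 stimulation.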

[2] = qHTS assay to identify small molecule agonists of the NFkB signaling pathway - cell viability counter screen (AID 1159515); also: series mostly up to about 61 µM; % is scaled to controls: 0 for no effect and ±100 for the full control effect; nearly all actives have a fitted effect of over 55% in size
Method in brief: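 Multiplexed viability readout: after the 5 hr compound exposure and 1.5 hr FRET substrate step, CellTiter-Glo reagent went into the same NFkB-bla ME-180 wells; ATP luminescence was measured after 30 min at room temperature.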

[3] = qHTS assay to identify small molecule agonists of the endoplasmic reticulum stress response signaling pathway (AID 1159516; active = well fitted activation curve with a large enough effect in the signal ratio in the repeat runs, not every such curve was filed as active; the % refers to the signal ratio; also: % is scaled to controls: 0 for no effect and ±100 for the full control effect)
Method in brief: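 Tox21 10K library screened in quantitative HTS format on ESRE-bla HeLa cells, a beta-lactamase reporter under ER stress response element control; 5 hr treatment, FRET read.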

[4] = qHTS assay to identify small molecule agonists of the endoplasmic reticulum stress response signaling pathway - cell viability counter screen (AID 1159517); also: series mostly up to about 61 µM; % is scaled to controls: 0 for no effect and ±100 for the full control effect; nearly all actives have a fitted effect of over 50% in size
Method in brief: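 HeLa cells carrying an ESRE-driven beta-lactamase reporter receive compound for 5 hr at 37 C. Cell viability is then gauged with CellTiter-Glo by luminescence, 30 min at room temperature.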

[5] = qHTS assay to identify small molecule antagonists of the retinoid-related orphan receptor gamma (ROR-gamma) signaling pathway - cell viability counter screen (AID 1159520; active = well fitted curve in the direction sought with a large enough effect in the repeat runs; an effect the other way counts as inactive or inconclusive; also: % is scaled to controls: 0 for no effect and ±100 for the full control effect; nearly all actives have a fitted effect of over 50% in size)
Method in brief: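 Cytotoxicity was read from cellular ATP (CellTiter-Glo luminescence) after 16 hr at 37 C with 1 uM doxycycline induction. The inducer was added 2 hr after compound transfer to Tet-on ROR gamma CHO cells.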

[6] = target: Nuclear receptor ROR-gamma (Homo sapiens) (UniProt P51449); assay: qHTS assay to identify small molecule antagonists of the retinoid-related orphan receptor gamma (ROR-gamma) signaling pathway (AID 1159521; active = well fitted curve in the direction sought with a large enough effect in the repeat runs; an effect the other way counts as inactive or inconclusive; also: nearly all actives have a fitted effect of over 50% in size; also: potency is read from the fitted curve at half-maximal effect;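 as to activity change, negative = inhibition: CHO cells with doxycycline inducible ROR-gamma driving an RORE luciferase reporter; top concentration of the series differs between compounds; % is scaled to controls: 0 for no effect and ±100 for the full control effect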)
Method in brief: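 Readout: ONE-Glo luciferase luminescence, 30 min at room temperature. System: Tet-on RORγ CHO, RORE-LUC. Sequence: compound 2 h, doxycycline 1 uM final, 16 h at 37 C.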

[7] = qHTS assay to identify small molecule agonists of the AP-1 signaling pathway - cell viability counter screen (AID 1159525); also: nearly all actives have a fitted effect of over 55% in size
Method in brief: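 Luminescent ATP readout (Cell Titer Glo, 30 min RT), normalised to DMSO and tetra n-octyl ammonium bromide controls. Cells were ME-180 AP-1-bla in 0.5% dialyzed FBS Opti-MEM, with a 5 h, 37 °C compound exposure.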

[8] = qHTS assay to identify small molecule agonists of the AP-1 signaling pathway (AID 1159526); also: % is scaled to controls: 0 for no effect and ±100 for the full control effect
[9] = target: Retinoic acid receptor RXR-alpha (Homo sapiens) (UniProt P19793); assay: qHTS assay to identify small molecule agonists of the RXR signaling pathway (AID 1159527); also: % is scaled to controls: 0 for no effect and ±100 for the full control effect; nearly all actives have a fitted effect of over 35% in size
Chain of Retinoic acid receptor RXR-alpha (Homo sapiens) (P19793 whole entry, looked up): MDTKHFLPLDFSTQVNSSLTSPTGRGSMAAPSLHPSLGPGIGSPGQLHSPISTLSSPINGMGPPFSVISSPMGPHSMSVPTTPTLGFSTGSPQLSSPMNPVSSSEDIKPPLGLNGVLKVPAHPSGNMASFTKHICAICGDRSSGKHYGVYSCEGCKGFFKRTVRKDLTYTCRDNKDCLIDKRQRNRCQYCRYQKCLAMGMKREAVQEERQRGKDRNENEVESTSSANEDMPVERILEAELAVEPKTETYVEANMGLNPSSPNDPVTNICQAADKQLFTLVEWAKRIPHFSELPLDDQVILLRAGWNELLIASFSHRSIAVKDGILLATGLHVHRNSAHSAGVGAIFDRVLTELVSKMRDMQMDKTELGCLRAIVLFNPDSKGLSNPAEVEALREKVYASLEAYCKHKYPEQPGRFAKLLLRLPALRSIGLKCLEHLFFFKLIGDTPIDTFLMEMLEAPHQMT
Method in brief: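 Reporter activation is measured as beta-lactamase activity via FRET substrate cleavage (emission 460/530 nm) in HEK 293T cells expressing an RXR-alpha-driven bla construct, following 16 hr compound exposure at 37 C.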

[10] = qHTS assay to identify small molecule agonists of the RXR signaling pathway - cell viability counter screen (AID 1159529; active = well fitted curve in the direction sought with a large enough effect in the repeat runs; an effect the other way counts as inactive or inconclusive; also: nearly all actives have a fitted effect of over 50% in size; also: potency is read from the fitted curve at half-maximal effect; as to activity change, negative = cytotoxicity: series mostly up to about 77 µM; % is scaled to controls: 0 for no effect and ±100 for the full control effect)
Method in brief: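 Tox21 10K compounds were tested for cytotoxicity against GeneBLAzer RXR-alpha HEK 293T cells grown in 2% charcoal-stripped FBS. Exposure lasted 16 hr at 37 C, 5% CO2; viability read by CellTiter-Glo luminescence.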

CCC(=O)OCc1ccccc1
inactive: outcome [1] | outcome [2] | outcome [3] | outcome [4] | outcome [5] | Potency [6] | outcome [7] | outcome [8] | Potency [9] | Potency [10]

CC(C)(N)C#N
inactive: outcome [1] | outcome [2] | outcome [3] | outcome [4] | outcome [5] | Potency [6] | outcome [7] | outcome [8] | Potency [9] | Potency [10]

CCNC(=O)[C@@H]1CCCN1C(=O)[C@H](CCCN=C(N)N)NC(=O)[C@H](CC(C)C)NC(=O)CNC(=O)[C@H](Cc1ccc(O)cc1)NC(=O)[C@H](CO)NC(=O)[C@H](Cc1c[nH]c2ccccc12)NC(=O)[C@H](Cc1cnc[nH]1)NC(=O)[C@@H]1CCC(=O)N1 ([pGlu]HWSYGLRP-NHEt)
inactive: outcome [1] | outcome [2] | outcome [3] | outcome [4] | outcome [5] | Potency [6] | outcome [7] | outcome [8] | Potency [9] | Potency [10]

CCCO[Si](OCCC)(OCCC)OCCC
inactive: outcome [1] | outcome [2] | outcome [3] | outcome [4] | outcome [5] | Potency [6] | outcome [7] | outcome [8] | Potency [9] | Potency [10]

CC(CO)(CO)[N+](=O)[O-]
inactive: outcome [1] | outcome [2] | outcome [3] | outcome [4] | outcome [5] | Potency [6] | outcome [7] | outcome [8] | Potency [9] | Potency [10]

CCN(C=O)CC
active: Potency [10] 50.3 µM
inactive: outcome [1] | outcome [2] | outcome [3] | outcome [4] | outcome [5] | Potency [6] | outcome [7] | outcome [8] | Potency [9]

CC1(C)OC[C@@H](COC(=O)CCc2ccc(OC[C@@H](O)CNCCNC(=O)N3CCOCC3)cc2)O1
inactive: outcome [1] | outcome [2] | outcome [3] | outcome [4] | outcome [5] | Potency [6] | outcome [7] | outcome [8] | Potency [9] | Potency [10]

FB(F)F
inactive: outcome [1] | outcome [2] | outcome [3] | outcome [4] | outcome [5] | Potency [6] | outcome [7] | outcome [8] | Potency [9] | Potency [10]

CCCCCCCCCCOc1cc2c(=O)c(C(=O)OCC)c[nH]c2cc1OCC
inactive: viability change, negative = cytotoxic [1] -0.675% [at 6.95 µM] | activity, negative = cytotoxic [2] 6.37% [at 6.95 µM] | activation [3] 2.24% [at 6.95 µM] | activity change, negative = cytotoxicity [4] -7.49% [at 6.95 µM] | activity, negative = cytotoxicity [5] 2.58% [at 8.39 µM] | activity change, negative = inhibition [6] 36.6% [at 8.39 µM] | viability change, negative = cytotoxic [7] 15.6% [at 6.97 µM] | activation [8] 9.42% [at 6.97 µM] | activation [9] -0.304% [at 6.98 µM]

CCCCc1ccc2c(n1)[C@@H](c1ccc(OC)cc1C[C@H](C)C(=O)O)[C@H](C(=O)O)[C@H]2c1ccc2c(c1)OCO2
inactive: outcome [1] | outcome [2] | outcome [3] | outcome [4] | outcome [5] | Potency [6] | outcome [7] | outcome [8] | Potency [9] | Potency [10]

CCCn1cc[n+](C)c1C
inactive: outcome [1] | outcome [2] | outcome [3] | outcome [4] | outcome [5] | Potency [6] | outcome [7] | outcome [8] | Potency [9] | Potency [10]

O=C(O)CNC(=O)c1ccccc1
inactive: outcome [1] | outcome [2] | outcome [3] | outcome [4] | outcome [5] | Potency [6] | outcome [7] | outcome [8] | Potency [9]

COc1cc(C)nc(-n2nc(C)cc2OC)n1
inactive: outcome [1] | outcome [2] | outcome [3] | outcome [4] | outcome [5] | Potency [6] | outcome [7] | outcome [8] | Potency [9]

CC(C)(C)OC(=O)c1cccc(N)c1
inactive: outcome [1] | outcome [2] | outcome [3] | outcome [4] | outcome [5] | Potency [6] | outcome [7] | outcome [8] | Potency [9] | Potency [10]

CC1=C(C/C=C(\C)CCC[C@H](C)CCC[C@H](C)CCCC(C)C)C(=O)c2ccccc2C1=O
inactive: outcome [1] | outcome [2] | outcome [3] | outcome [4] | outcome [5] | Potency [6] | outcome [7] | outcome [8] | Potency [9]

CC1=CCC(O)(C(C)C)CC1 (stereo unspecified)
inactive: outcome [1] | outcome [2] | outcome [3] | outcome [4] | outcome [5] | Potency [6] | outcome [7] | outcome [8] | Potency [9]

CC(C)=CCC/C(C)=C/C#N
inactive: outcome [1] | outcome [2] | outcome [3] | outcome [4] | outcome [5] | Potency [6] | outcome [7] | outcome [8] | Potency [9] | Potency [10]

CC(C(=O)O)c1cccc(Oc2ccccc2)c1 (stereo unspecified)
inactive: outcome [1] | outcome [2] | outcome [3] | outcome [4] | outcome [5] | Potency [6] | outcome [7] | outcome [8] | Potency [9]

CC(C)(C)C(=O)Oc1ccc(S(=O)(=O)Nc2ccccc2C(=O)NCC(=O)O)cc1
inactive: outcome [1] | outcome [2] | outcome [3] | outcome [4] | outcome [5] | Potency [6] | outcome [7] | outcome [8] | Potency [9] | Potency [10]

[O-][n+]1cccc(CO)c1
inactive: outcome [1] | outcome [2] | outcome [3] | outcome [4] | outcome [5] | Potency [6] | outcome [7] | outcome [8] | Potency [9] | Potency [10]

O=C(CO)[C@@H](O)[C@H](O)[C@@H](O)CO
inactive: outcome [1] | outcome [2] | outcome [3] | outcome [4] | outcome [5] | Potency [6] | outcome [7] | outcome [8] | Potency [9]

CN(C)CCCN(C)CCCN(C)C
inactive: outcome [1] | outcome [2] | outcome [3] | outcome [4] | outcome [5] | Potency [6] | outcome [7] | outcome [8] | Potency [9] | Potency [10]

Cc1ncc([C@@H](CCCCCCc2ccc3c(n2)NCCC3)CC(=O)O)cn1
inactive: outcome [1] | outcome [2] | outcome [3] | outcome [4] | outcome [5] | Potency [6] | outcome [7] | outcome [8] | Potency [9] | Potency [10]

CC[N+](CC)(CC)CCOc1cccc(OCC[N+](CC)(CC)CC)c1OCC[N+](CC)(CC)CC
inactive: outcome [1] | outcome [2] | outcome [3] | outcome [4] | outcome [5] | Potency [6] | outcome [7] | outcome [8] | Potency [9] | Potency [10]

CCC(C(=O)NC(=O)NC(C)=O)c1ccccc1 (stereo unspecified)
inactive: outcome [1] | outcome [2] | outcome [3] | outcome [4] | outcome [5] | Potency [6] | outcome [7] | outcome [8] | Potency [9] | Potency [10]

COCCOCC(OC)OC
inactive: outcome [1] | outcome [2] | outcome [3] | outcome [4] | outcome [5] | Potency [6] | outcome [7] | outcome [8] | Potency [9] | Potency [10]

CCOc1ccc2nc(S(N)(=O)=O)sc2c1
inactive: outcome [1] | outcome [2] | outcome [3] | outcome [4] | outcome [5] | Potency [6] | outcome [7] | outcome [8] | Potency [9] | Potency [10]

Nc1ccn([C@@H]2O[C@H](CO)[C@@H](O)[C@@H]2O)c(=O)n1
active: Potency [6] 8.63 µM
inactive: outcome [1] | outcome [2] | outcome [3] | outcome [4] | outcome [5] | outcome [7] | outcome [8] | Potency [9]

CCCCOC(=O)CCC(C)=O
inactive: outcome [1] | outcome [2] | outcome [3] | outcome [4] | outcome [5] | Potency [6] | outcome [7] | outcome [8] | Potency [9] | Potency [10]

O=C(O)CCCC[P+](c1ccccc1)(c1ccccc1)c1ccccc1
inactive: outcome [1] | outcome [2] | outcome [3] | outcome [4] | outcome [5] | Potency [6] | outcome [7] | outcome [8] | Potency [9] | Potency [10]

C[C@@H]1CCC[C@H](C)N1
inactive: outcome [2] | outcome [3] | outcome [4] | outcome [5] | Potency [6] | outcome [7] | outcome [8] | Potency [10]

O=[N+]([O-])c1cncn1CCN1CCOCC1
inactive: outcome [1] | outcome [2] | outcome [3] | outcome [4] | outcome [5] | Potency [6] | outcome [7] | outcome [8] | Potency [10]

CC(C)COC(=O)c1ccc(N)cc1
inactive: outcome [1] | outcome [2] | outcome [3] | outcome [4] | outcome [5] | Potency [6] | outcome [8] | Potency [9] | Potency [10]

Cc1ccc(C(=O)c2ccc(CC(=O)O)n2C)cc1
inactive: outcome [1] | outcome [2] | outcome [3] | outcome [4] | outcome [5] | Potency [6] | outcome [8] | Potency [10]
